Assay outcomes (PubChem)
Spn MK inh – inhibitors of Streptococcus pneumoniae mevalonate kinase | purified MK, PK/LDH-coupled NADH absorbance 340 nm | inhibition, % at 10 µM | hit rate 0.48% among 65,000 | AID 555;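 active = ranked among the strongest by inhibition in the single 10 µM screen, a fixed top-ranked set picked for dose follow-up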
Autofluor 339 – intrinsic fluorescence of library compounds, ex339/em460 – biochemical, MLSMR library, data from DPM-DC assay, artefact control, profiling panel; compound autofluorescence, ex339/em460 nm, NADH buffer; active compounds read high; 1 = no-compound wells, NADH background; fluorescence fold increase at 10 µM; hit rate 5.5% among 65,000; AID 709;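 active = at 10 µM, mean starting fluorescence two-fold or more over control wells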;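 note: signal is the first read of a kinetic run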
DPM-DC inhibit – blocks S. pneumoniae diphosphomevalonate decarboxylase; hit rate 0.49% among 65,000; purified DPM-DC, PK/LDH coupled NADH fluorescence; calls only at 10 µM; AID 556;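 active = the 320 compounds with the highest percent inhibition in the single-dose primary screen, excluding strongly autofluorescent ones, cut at about 32% in these data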;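 note: kinetic rate of NADH fluorescence loss reporting ADP formed by the decarboxylase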
NADH coupling – inhibition of NAD/NADH coupling enzymes, library profiling; coupled PK/LDH NADH assays, four targets; IC50, µM (top dose mostly 10 µM); hit rate 0.02% among 65,000; AID 774;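 active = single-dose screening hits from any of four coupled enzyme assays that gave an IC50 when retested across doses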;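 note: the DPM-DC format reads NADH fluorescence rather than 340 nm absorbance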
Spn PMK inh – inhibitors of Streptococcus pneumoniae phosphomevalonate kinase. purified PMK, PK/LDH-coupled NADH absorbance 340 nm. inhibition, % at 10 µM. hit rate 0.49% among 65,000. AID 539;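 active = top-ranked compounds by inhibition in the single 10 µM screen, taking a fixed number of the strongest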
Abs 340nm – compound absorbs light at 340 nm; compound absorbance at 340 nm, fold over control; fold change at 10 µM; 65,000 tested, under 10 active; AID 708;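 active = at 10 µM dose, initial 340 nm absorbance at least 2 fold that of control wells; inactive = change under 2 fold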;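 note: initial absorbance extrapolated from kinetic A340 decline of NADH oxidation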
Large screens that a line does not name were inactive. Hits are enriched below; roughly 6.3% of the tested compounds scored in any of these assays.

CCc1cc(=O)oc2c(C)c(O)c(CN(C)C)cc12	Autofluor 339 3.9 (not shown: DPM-DC inhibit)
COc1cc(-c2nnc(-c3ccco3)o2)ccc1OCc1ccccc1	Autofluor 339 3.6 (not shown: DPM-DC inhibit)
CCS(=O)(=O)c1ccc(O)c(NC(=O)Nc2ccccc2)c1	Spn MK inh 42
COC(=O)c1[nH]c2ccc(C)cc2c1NC(=O)C(C)N1CCN(C2CCCCC2)CC1 (configuration not stated)	Autofluor 339 3.5 (not shown: DPM-DC inhibit)
O=C(O)CNCC1COc2ccccc2O1 (configuration not stated)	none
CCOC(=O)C1CCN(S(=O)(=O)c2ccc(C(=O)OC)cc2)CC1	none
C=C(C)c1cccc(C(C)(C)NC(=O)N2CCN(CC(N)=O)CC2)c1	none
CCOC(=O)c1cc(-c2ccco2)nc2c1c(C)nn2-c1ccccc1	Autofluor 339 2.55
CCOC(=O)Nc1ccc2c(CN3C(=O)NC4(CCCC4)C3=O)cc(=O)oc2c1	Autofluor 339 3.28 (not shown: DPM-DC inhibit)
CCSc1nc2c(c(=O)[nH]1)C(c1ccccn1)C1=C(CC(C)(C)CC1=O)N2 (configuration not stated)	Autofluor 339 2.2 (not shown: DPM-DC inhibit)
CCC(=O)N1CCN(c2cc3c(cc2F)c(=O)c(C(=O)O)cn3CC)CC1	Autofluor 339 4.8 (not shown: DPM-DC inhibit)
O=C(OCc1nnc(-c2ccccc2)o1)c1ccc(S(=O)(=O)NCc2ccco2)cc1	none
CC(C)Cc1nc2oc3c(NCc4cccnc4)ncnc3c2c2c1CCC2	Autofluor 339 2.6
COC(=O)c1ccc(COc2ccc3c(C)c(C)c(=O)oc3c2C)o1	Autofluor 339 2
O=c1[nH]c2cc3c(cc2cc1CN(CC1CCCO1)S(=O)(=O)c1ccc(Cl)cc1)OCCO3 (configuration not stated)	Autofluor 339 2.63
Nc1nc(SCC(=O)NCc2ccco2)[nH]c(=O)c1-c1ccccc1	none
O=C(CN(C(=O)CNS(=O)(=O)c1ccccc1)C1CCCC1)NCc1ccco1	Spn PMK inh 25
COC(=O)c1[nH]c2ccc(Cl)cc2c1NC(=O)CN1CCc2cc(OC)c(OC)cc2C1	none
c1ccc2c(c1)ncn2Cc1nnc2sc(-c3ccc4c(c3)OCO4)nn12	Autofluor 339 3.8 (not shown: DPM-DC inhibit)
Cc1ccc(S(=O)(=O)c2nc(S(C)(=O)=O)sc2NCC2CCCO2)cc1 (configuration not stated)	Autofluor 339 2.14 (not shown: DPM-DC inhibit)
N#Cc1c(N)n(CCNC(=O)c2cccs2)c2nc3ccccc3nc12	Autofluor 339 3 (not shown: DPM-DC inhibit)
COc1ccccc1N=c1oc2cc(O)ccc2cc1C(=O)NCC1CCCO1 (configuration not stated)	Autofluor 339 2.9
CCOc1ccc(NC(=O)c2oc3ccccc3c2NC(=O)C2CC2)cc1	Autofluor 339 2.6
CCOc1ccc2[nH]c(=O)c(CN(CCO)C(c3nnnn3C3CCCCC3)C(C)C)cc2c1 (configuration not stated)	none
O=c1nc(-c2ccccc2)c2ccccc2[nH]1	Autofluor 339 2.7
CCOC(=O)C1=C(C)NC2=C(C(=O)CCC2)C1c1cccs1 (configuration not stated)	none
CCCn1c(=NC(=O)c2ccncc2)c(C(=O)OCC)cc2c(=O)n3cccc(C)c3nc21	none
Cc1cc(=O)c2n(Cc3ccc(Cl)cc3)nc[n+]2[nH]1	none
Cc1cccn2c(=O)c3cc(C(=O)NCCN4CCOCC4)n(Cc4ccccc4)c3nc12	Autofluor 339 3.8 (not shown: DPM-DC inhibit)
O=C(COc1ccc(S(=O)(=O)N2CCc3ccccc32)cc1Cl)NCc1ccccn1	none
COc1ccc(OC(C)=O)c(C2c3cc(OC)c(OC)cc3CCN2C(C)=O)c1 (configuration not stated)	none
O=c1c2c(nc3c(-c4cccc(Br)c4)c[nH]n13)CCCC2	Autofluor 339 2.7
CCOc1ccc2[nH]c(=O)c(CN(Cc3cccs3)Cc3nnnn3C(C)(C)CC)cc2c1	Autofluor 339 2.6
NC(=O)NC(=O)CSc1cccc(C(F)(F)F)c1	none
O=C(NCc1cccs1)C1CC(=O)N(c2ccc(F)cc2)C1 (configuration not stated)	none
CC1(C)Cc2c(c(N3CCOCC3)nc3sc(-c4ccc(C(=O)O)o4)c(N)c23)CO1	Autofluor 339 3.84 (not shown: DPM-DC inhibit)
COC(=O)c1ccccc1NC(=O)c1cc(-c2cccs2)on1	Autofluor 339 2
CCCCCn1c(=NC(=O)c2ccco2)c(C(=O)OCC)cc2c(=O)n3ccccc3nc21	Autofluor 339 3
CCNc1nc(NCc2ccccc2)nc(Oc2ccc(=O)[nH]n2)n1	Autofluor 339 2.6
Cc1ccc(CNC(=O)c2cn(C3CCCC3)c(=O)c3c2c2ccccc2n3C)o1	Autofluor 339 2.12 (not shown: DPM-DC inhibit)
Cc1c(NC(=O)CC2CC(C)OC2=O)c(=O)n(-c2ccccc2)n1C (configuration not stated)	none
COC(=O)c1cc2c(C)nn(-c3ccccc3)c2s1	none
CC1(CC(=O)O)C(=O)N=C2C=CC=CN21 (configuration not stated)	Autofluor 339 2.1 (not shown: DPM-DC inhibit)
C=CCn1c(NCc2ccc(N(C)C)cc2)nc2ccccc21	none
COc1ccc(CCNC(=O)c2ccc3nc(-c4ccco4)c(-c4ccco4)nc3c2)cc1OC	Autofluor 339 2.4
Cc1nc2nc(-c3ccco3)nn2c(C)c1Cl	Autofluor 339 4 (not shown: DPM-DC inhibit)
O=C(c1cc(C2CC2)on1)N1CCN(c2ccc(F)cc2)CC1	none
COc1cccc(C(=O)Nc2ccc(-c3nc4ccccc4o3)c(O)c2)c1	Autofluor 339 2.1 (not shown: DPM-DC inhibit)
Oc1ccccc1-c1nnc(-c2ccc(C(F)(F)F)cc2)o1	Autofluor 339 2.5
COc1ccc(-c2cc(-c3ccccc3)n3ncnc3n2)cc1	Autofluor 339 2.4 (not shown: DPM-DC inhibit)
COc1ccccc1-c1cc(C(F)(F)F)nc(S(=O)(=O)CCCC(=O)NC(C)C)n1	none
CC(NC(=O)C1CC2CCCC(C1)C2=O)c1ccccc1 (configuration not stated)	none
Cc1ccccc1N(Cc1nnc2n1CCCCC2)C(=O)Nc1ccccc1	none
CC1(C)Cc2noc(N)c2C(C)(C)N1OC(=O)c1ccco1	none
COc1ccc(CC(C(=O)Nc2cccc(F)c2)c2nn[nH]n2)c(OC)c1 (configuration not stated)	none
Cc1ccc(-c2nc(-c3cccnc3)no2)cc1	none
CCN(CC(=O)Nc1ccc2c(c1)CCC2)Cc1nc2ccccc2c(=O)[nH]1	none
COc1ccccc1-c1c(C)oc2c(CN3CCN(C)CC3)c(O)ccc2c1=O	Autofluor 339 2.35 (not shown: DPM-DC inhibit)
CCN(CC)CCCNc1oc(-c2ccc(OC)c(OC)c2)nc1C#N	Autofluor 339 3.9 (not shown: DPM-DC inhibit)
COC(=O)C1(C)Nc2ccccc2C(=O)N1c1ccccc1C (configuration not stated)	Autofluor 339 2.1 (not shown: DPM-DC inhibit)
CC(C)CCOC(=O)C1[C@H]2C(=O)N(Cc3cccs3)C[C@]23C=C[C@H]1O3 (some centres not stated)	none
CCN(CC)c1nc(N2CCOCC2)c(C#N)c2c1CN(C)CC2	none
COc1ccc(NC(=O)NS(=O)(=O)c2ccc(C)cc2)c(OC)c1	none
N=c1c(C(=O)NCc2ccco2)cc2c(=O)n3ccccc3nc2n1CCc1ccccc1	Autofluor 339 2.2 (not shown: DPM-DC inhibit)
COCCn1nnnc1C(C(C)C)N(Cc1cccnc1)Cc1cc2cc(OC)ccc2[nH]c1=O (configuration not stated)	Autofluor 339 2.4
Cc1ccc2nc(-c3ccc(SCC(=O)O)nc3)[nH]c2c1	Autofluor 339 3.8, DPM-DC inhibit active
COc1cc2nc(C3CCC3)n(NC(=O)C3CCCC(OC)C3)c(=O)c2cc1OC (configuration not stated)	Spn PMK inh active
CC1CCCCC1n1c(=S)[nH]c2ccccc2c1=O (configuration not stated)	none
CCOC(=O)Cc1nnc2c(Nc3ccc(Cl)cc3)nc3nonc3n12	none
CCOc1ccc(C(C)=O)cc1Cn1nc(C(=O)O)c2ccccc2c1=O	none
COCCCn1c(=N)c(C(=O)NCc2ccc3c(c2)OCO3)cc2c(=O)n3cccc(C)c3nc21	none
CC(=O)c1cc2c(cc1NC(=O)c1ccc(-n3nc(C)cc3C)cc1)OCO2	Autofluor 339 2.1 (not shown: DPM-DC inhibit)
